# Assay outcomes from PubChem BioAssay.
# The list is not random: actives were taken first. Their share in the collection is about 2.8%.
# DRD3 antagonist – D3 dopamine receptor (human) antagonism; AID 652054; max response, negative = inhibition, %; D3R cells, DiscoveRx beta-arrestin luminescence, antagonist mode; active compounds read low; actives 2.5% (n = 360,000); in the data active = max response below about -50%; inconclusive = no clear call, values can overlap the other calls
# Target sequence (P35462 whole entry, looked up): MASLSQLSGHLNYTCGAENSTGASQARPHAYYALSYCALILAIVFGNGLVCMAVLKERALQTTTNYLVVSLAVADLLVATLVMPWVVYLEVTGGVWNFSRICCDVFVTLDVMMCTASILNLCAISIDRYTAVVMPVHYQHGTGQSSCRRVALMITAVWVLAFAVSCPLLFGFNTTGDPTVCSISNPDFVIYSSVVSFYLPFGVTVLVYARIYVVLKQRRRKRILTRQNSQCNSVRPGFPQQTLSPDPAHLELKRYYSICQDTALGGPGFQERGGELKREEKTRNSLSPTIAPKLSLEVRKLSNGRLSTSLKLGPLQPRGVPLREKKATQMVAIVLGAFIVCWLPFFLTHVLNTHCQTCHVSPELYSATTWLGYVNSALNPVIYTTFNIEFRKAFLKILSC
#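 Cells plated overnight at 1500 cells/well, then exposed to library compounds with dopamine controls for 90 minutes at 37 degrees C. DiscoveRx reagent added for 30–60 minutes at room temperature; luminescence read, quantitative HTS format.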
# D3 ag – agonists of human D3 dopamine receptor; P35462; D3R DiscoveRx beta-arrestin cells, luminescence, 90 min; max activation, %; actives 0.58% (n = 410,000); AID 652048; in the data active = max activation above about 30%
#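 Cells at 1500/well, incubated overnight, then treated with pinned compounds (dopamine as control) for 90 min at 37 degrees C. DiscoveRx reagent added for 30 - 60 minutes at room temperature; luminescence read.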
# Giardia kill – Giardia lamblia killing; Giardia lamblia trophozoite viability; AID 540267; actives 0.15% (n = 340,000); activity change, % at 7.66 µM, hits read low; in the data active = activity change below about -80%; inconclusive = between about -30% and that limit;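 also: parasites exposed to compound for two days anaerobically before the ATP read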
#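 Trophozoite viability was measured as ATP-dependent luminescence, read 15-30 min after reagent addition. Before that, parasites at 100 cells/well were exposed to compounds for 48 h, anaerobically, at 37 deg C.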
# B2AR arrestin – beta2AR (human) beta-arrestin recruitment activity. P07550. beta-arrestin recruitment to beta2AR, cell-based reporter. Potency, µM (titrated, usually from 46.1 µM), most hits filed as activators. actives 0.02% (n = 330,000); active = well fitted activation curve with a large enough effect; inconclusive = small, poorly fitted or top-dose-only effect; also: nearly all actives have a fitted effect of over 65% in size
# A number is an active result; 0 = inactive; ? = inconclusive; - = no result given.
SMILES,DRD3 antagonist,D3 ag,Giardia kill,B2AR arrestin
CO[C@@H]1[C@@H](O[C@@H]2O[C@H](C)[C@@H](O[C@H]3C[C@@](C)(O)[C@@H](OC(=O)CC(C)C)[C@H](C)O3)[C@H](N(C)C)[C@H]2O)[C@@H](CC=O)C[C@@H](C)C(=O)/C=C/C2OC2C[C@@H](C)OC(=O)C[C@H]1OC(C)=O (stereo partly drawn),-,0,-,-
CSCC(C)N1CCC(CO)(CCc2ccccc2)CC1 (stereo not drawn),0,0,0,0
O=C(C1=C(O)C(=O)N(c2ncccn2)C1c1ccc(Cl)c(Cl)c1)c1ccco1 (stereo not drawn),0,0,0,0
O=C(CCn1c(=O)c2cccn2c2cccnc21)Nc1ccccc1C(F)(F)F,-,0,-,-
COc1ccc(C(CNC(=O)c2cccc(S(=O)(=O)NCc3ccccc3)c2)N(C)C)cc1 (stereo not drawn),-71,0,0,0
Cc1ccc(Nc2ccc([N+](=O)[O-])nc2[N+](=O)[O-])cc1,0,0,-96,0
CCN1C(=O)[C@H]2[C@@H](c3ccc(-c4ccccc4)c(OC)c3)N[C@@](CC(C)C)(C(=O)OC)[C@H]2C1=O,-51,0,0,0
CCn1nc(-c2ccccc2)c(-c2ccccc2)c(C(=O)Nc2ccc(NC(C)=O)cc2)c1=O,-,0,-,-
COc1ccc(S(=O)(=O)N2CCN(c3nc(-c4ccccc4)nc4ccccc34)CC2)cc1,-,-,0,-
Cc1ccc(C)c(NC(=O)N2CCc3cc(S(=O)(=O)N4CCC(C)CC4)ccc32)c1,-,0,-,-
O=C(O)C1(C(=O)O)CCCC1,0,0,0,-
CCC1CCCN1Cn1cnc2c([nH]c3ccccc32)c1=O (stereo not drawn),0,0,0,0
Cc1cc(/C=N/NC(N)=S)c(C)n1-c1ccc(Cl)cc1,-58,0,0,?
O=C1c2ccccc2-c2onc3ccc(Oc4ccccc4)c1c23,-116,0,0,?
Nc1c(NC/C=C\COc2cc(CN3CCCCC3)ccn2)c(=O)c1=O,-,0,-,-
O=C(c1ccccc1)n1nc(-c2ccco2)nc1NCc1ccccc1Cl,-,0,-,-
Cc1ccc(S(=O)(=O)Nc2ccccc2-c2ccccc2NS(=O)(=O)c2ccc(C)cc2)cc1,0,0,0,0
Cc1c(NC(=O)c2ccc(N3CCCC3)c([N+](=O)[O-])c2)cccc1-c1nc2ccccc2s1,-51.4,0,0,0
CCC(CC)C(=O)N1CCc2cc(OC)c(OC)cc2C1COc1ccc(C(=O)OC)cc1 (stereo not drawn),-,0,-,-
CC(=O)OCCCNc1cc(Sc2ccc(Cl)cc2)c2nonc2c1[N+](=O)[O-],-118.5,0,0,0
COc1ccccc1NC(=S)NNC(=O)c1cc(C)nn1C,-70.3,0,0,0
CCN1CCN(S(=O)(=O)c2ccc(Cl)c(C(=O)Nc3ccc(OC(F)F)cc3)c2)CC1,0,0,0,0
COC(=O)c1cccc2c1NC(=O)C2=O,-75,0,0,0
Cc1ccc(Cn2c(C(=O)NCCCN3CCOCC3)cc3sccc32)cc1,-50.8,0,0,0
O=C(O)c1ccc(Cl)c(S(=O)(=O)NCC2CCCO2)c1 (stereo not drawn),-53.7,0,0,0
SMILES,DRD3 antagonist,D3 ag,Giardia kill,B2AR arrestin
CCCNC(=O)C1(C)CCN(Cc2cccc(OC(=O)c3ccccc3)c2)C1 (stereo not drawn),-79,0,-,-
CCNC(=O)C1(C)CCN(Cc2ccc(C(F)(F)F)cc2)C1 (stereo not drawn),0,0,-,-
Cc1ccc(S(=O)(=O)CCC(=O)OCC(=O)c2c[nH]c3ccccc23)cc1,0,32.9,0,0
Cn1c(CN2CCCC2)nc2cc(NC(=O)Nc3ccccc3)ccc21,-103,0,0,0
CC(C)(C)OC(=O)NCc1ccc(CNC(=O)c2[nH]cnc2C(=O)N[C@@H](Cc2ccccc2)C(=O)OCc2ccccc2)cc1,0,0,0,0
S=c1[nH]nc(-c2ccccn2)n1/N=C/c1ccccc1,-52,0,0,0
CC(C)=CCC/C(C)=C/CC/C(C)=C/CCC(=O)OC/C=C(\C)CCC=C(C)C,-,0,-,-
O=C(Cn1nc2ccccc2n1)N/N=C/c1cc([N+](=O)[O-])ccc1O,-65.3,0,0,0
COC(=O)c1cccc(C(=O)Oc2cccc(Br)c2)n1,0,0,0,0
Cc1nc(SCC(=O)NCC2CCCO2)c2c3c(sc2n1)CCCC3 (stereo not drawn),0,0,?,0
CC(C)(C)OC(=O)NCc1ccc(CNC(=O)c2nc[nH]c2C(=O)NCc2ccccc2)cc1,0,0,0,0
COc1ccc(C(C)(O)c2nc(/C=C/c3ccccc3)cs2)cc1 (stereo not drawn),-78,0,-,-
COc1cc(C(=O)N/N=C/c2cc([N+](=O)[O-])cs2)cc(OC)c1OC,-50.1,0,0,0
CCN1C[C@@H]2[C@@H]3C(=O)N(Cc4ccccc4)C(=O)[C@@H]3[C@](C)(C1=O)N2C(=O)c1ccc(Cl)cc1,0,0,0,-
